In the supplement of paper PMC4466140:

molecular target: CaNbp2; assay: SPOT peptide array binding signal intensity (averaged, normalized) (arbitrary units (background-subtracted, floor 0; scale differs between SH3 domains)); higher = stronger binding of the SH3 domain to the peptide
How it was run: (§1)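 Cellulose membranes carried synthetic 15-mer peptides with cysteines swapped for serines. These were incubated overnight at 4°C with 10 μg/ml of GST-fused SH3 domains from four yeast species in TBS-based blocking buffer. Binding signal, detected with anti-GST antibody and quantified in Genespotter, is the normalized, background-subtracted spot intensity averaged over replicates, in arbitrary units specific to each domain.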

Row | Binder | SPOT peptide array binding signal intensity
1 | RRARRQMGIPTISQV | 1560

molecular target: CaRvs167; assay: as above
How it was run: as §1

Row | Binder | SPOT peptide array binding signal intensity
2 | RRARRQMGIPTISQV | 58

molecular target: CaRvs167-3; assay: as above
How it was run: as §1

Row | Binder | SPOT peptide array binding signal intensity
3 | RRARRQMGIPTISQV | 89.8

molecular target: CaSho1; assay: as above
How it was run: as §1

Row | Binder | SPOT peptide array binding signal intensity
4 | RRARRQMGIPTISQV | 758

molecular target: CaSla1-D1-D2; assay: as above
How it was run: as §1

Row | Binder | SPOT peptide array binding signal intensity
5 | RRARRQMGIPTISQV | 385

molecular target: CaSla1-D3; assay: as above
How it was run: as §1

Row | Binder | SPOT peptide array binding signal intensity
6 | RRARRQMGIPTISQV | 104

molecular target: ScAbp1; assay: as above
How it was run: as §1

Row | Binder | SPOT peptide array binding signal intensity
7 | RRARRQMGIPTISQV | 152

molecular target: ScBbc1; assay: as above
How it was run: as §1

Row | Binder | SPOT peptide array binding signal intensity
8 | RRARRQMGIPTISQV | 35.5

molecular target: ScBem1-D1; assay: as above
How it was run: as §1

Row | Binder | SPOT peptide array binding signal intensity
9 | RRARRQMGIPTISQV | 100

molecular target: ScBzz1-D1; assay: as above
How it was run: as §1

Row | Binder | SPOT peptide array binding signal intensity
10 | RRARRQMGIPTISQV | 11.5

molecular target: ScBzz1-D2; assay: as above
How it was run: as §1

Row | Binder | SPOT peptide array binding signal intensity
11 | RRARRQMGIPTISQV | 54.5

molecular target: ScCyk3; assay: as above
How it was run: as §1

Row | Binder | SPOT peptide array binding signal intensity
12 | RRARRQMGIPTISQV | 53.5

molecular target: ScFus1; assay: as above
How it was run: as §1

Row | Binder | SPOT peptide array binding signal intensity
13 | RRARRQMGIPTISQV | 671

molecular target: ScHof1; assay: as above
How it was run: as §1

Row | Binder | SPOT peptide array binding signal intensity
14 | RRARRQMGIPTISQV | 0.5

molecular target: ScHse1; assay: as above
How it was run: as §1

Row | Binder | SPOT peptide array binding signal intensity
15 | RRARRQMGIPTISQV | 2110

molecular target: ScLsb1; assay: as above
How it was run: as §1

Row | Binder | SPOT peptide array binding signal intensity
16 | RRARRQMGIPTISQV | 72.5

molecular target: ScLsb2; assay: as above
How it was run: as §1

Row | Binder | SPOT peptide array binding signal intensity
17 | RRARRQMGIPTISQV | 2

molecular target: ScLsb3; assay: as above
How it was run: as §1

Row | Binder | SPOT peptide array binding signal intensity
18 | RRARRQMGIPTISQV | 639

molecular target: ScLsb4; assay: as above
How it was run: as §1

Row | Binder | SPOT peptide array binding signal intensity
19 | RRARRQMGIPTISQV | 121

molecular target: ScMyo3; assay: as above
How it was run: as §1

Row | Binder | SPOT peptide array binding signal intensity
20 | RRARRQMGIPTISQV | 2.25

molecular target: ScMyo5; assay: as above
How it was run: as §1

Row | Binder | SPOT peptide array binding signal intensity
21 | RRARRQMGIPTISQV | 1.5

molecular target: ScNbp2; assay: as above
How it was run: as §1

Row | Binder | SPOT peptide array binding signal intensity
22 | RRARRQMGIPTISQV | 1060

molecular target: ScPex13; assay: as above
How it was run: as §1

Row | Binder | SPOT peptide array binding signal intensity
23 | RRARRQMGIPTISQV | 96.9

molecular target: ScRvs167; assay: as above
How it was run: as §1

Row | Binder | SPOT peptide array binding signal intensity
24 | RRARRQMGIPTISQV | 95

molecular target: ScSho1; assay: as above
How it was run: as §1

Row | Binder | SPOT peptide array binding signal intensity
25 | RRARRQMGIPTISQV | 978

molecular target: ScSla1-D1-D2; assay: as above
How it was run: as §1

Row | Binder | SPOT peptide array binding signal intensity
26 | RRARRQMGIPTISQV | 484

molecular target: ScSla1-D3; assay: as above
How it was run: as §1

Row | Binder | SPOT peptide array binding signal intensity
27 | RRARRQMGIPTISQV | 308

molecular target: SpAbp1-D1; assay: as above
How it was run: as §1

Row | Binder | SPOT peptide array binding signal intensity
28 | RRARRQMGIPTISQV | 416

molecular target: SpBbc1; assay: as above
How it was run: as §1

Row | Binder | SPOT peptide array binding signal intensity
29 | RRARRQMGIPTISQV | 12.2

molecular target: SpBzz1-D1; assay: as above
How it was run: as §1

Row | Binder | SPOT peptide array binding signal intensity
30 | RRARRQMGIPTISQV | 143

molecular target: SpBzz1-D2; assay: as above
How it was run: as §1

Row | Binder | SPOT peptide array binding signal intensity
31 | RRARRQMGIPTISQV | 4.25

molecular target: SpCyk3; assay: as above
How it was run: as §1

Row | Binder | SPOT peptide array binding signal intensity
32 | RRARRQMGIPTISQV | 3.5

molecular target: SpHof1; assay: as above
How it was run: as §1

Row | Binder | SPOT peptide array binding signal intensity
33 | RRARRQMGIPTISQV | 188

molecular target: SpHof1-2; assay: as above
How it was run: as §1

Row | Binder | SPOT peptide array binding signal intensity
34 | RRARRQMGIPTISQV | 71

molecular target: SpHof1-3; assay: as above
How it was run: as §1

Row | Binder | SPOT peptide array binding signal intensity
35 | RRARRQMGIPTISQV | 435

molecular target: SpHse1; assay: as above
How it was run: as §1

Row | Binder | SPOT peptide array binding signal intensity
36 | RRARRQMGIPTISQV | 1100

molecular target: SpLsb1; assay: as above
How it was run: as §1

Row | Binder | SPOT peptide array binding signal intensity
37 | RRARRQMGIPTISQV | 7.5

molecular target: SpLsb4; assay: as above
How it was run: as §1

Row | Binder | SPOT peptide array binding signal intensity
38 | RRARRQMGIPTISQV | 642

molecular target: SpMyo1; assay: as above
How it was run: as §1

Row | Binder | SPOT peptide array binding signal intensity
39 | RRARRQMGIPTISQV | 13.5

molecular target: SpNbp2; assay: as above
How it was run: as §1

Row | Binder | SPOT peptide array binding signal intensity
40 | RRARRQMGIPTISQV | 1480

molecular target: SpPex13; assay: as above
How it was run: as §1

Row | Binder | SPOT peptide array binding signal intensity
41 | RRARRQMGIPTISQV | 86

molecular target: SpRvs167; assay: as above
How it was run: as §1

Row | Binder | SPOT peptide array binding signal intensity
42 | RRARRQMGIPTISQV | 50.2

molecular target: SpSla1-D1-D2; assay: as above
How it was run: as §1

Row | Binder | SPOT peptide array binding signal intensity
43 | RRARRQMGIPTISQV | 24.2

molecular target: SpSla1-D3; assay: as above
How it was run: as §1

Row | Binder | SPOT peptide array binding signal intensity
44 | RRARRQMGIPTISQV | 131
